PubChem BioAssay AID488969 (Vanderbilt High Throughput Screening Facility, 2010)
Over roughly 110,000 compounds, “z-score” has its median near -0.1; the highest 2% begin near 2. For the sample, the highest values were picked, then their nearest neighbours and some compounds at random. Calls of active or inactive are those of the source.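 The calls were made as follows: active = z-score in the third read window above 3 or below -3; inactive = the rest.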

target: Metabotropic glutamate receptor 8 (Rattus norvegicus) (UniProt P70579); assay: rat mGluR8 modulators via GIRK flux, primary screen, cell-based, thallium flux, HTS (AID 488969); details: HEK293 rat mGluR8, GIRK (G protein-gated inwardly rectifying potassium channel) thallium flux, FluoZin2; at 10 µM; stronger effect = higher value; submaximal glutamate (EC20) added with thallium
Sequence (P70579 whole entry, looked up): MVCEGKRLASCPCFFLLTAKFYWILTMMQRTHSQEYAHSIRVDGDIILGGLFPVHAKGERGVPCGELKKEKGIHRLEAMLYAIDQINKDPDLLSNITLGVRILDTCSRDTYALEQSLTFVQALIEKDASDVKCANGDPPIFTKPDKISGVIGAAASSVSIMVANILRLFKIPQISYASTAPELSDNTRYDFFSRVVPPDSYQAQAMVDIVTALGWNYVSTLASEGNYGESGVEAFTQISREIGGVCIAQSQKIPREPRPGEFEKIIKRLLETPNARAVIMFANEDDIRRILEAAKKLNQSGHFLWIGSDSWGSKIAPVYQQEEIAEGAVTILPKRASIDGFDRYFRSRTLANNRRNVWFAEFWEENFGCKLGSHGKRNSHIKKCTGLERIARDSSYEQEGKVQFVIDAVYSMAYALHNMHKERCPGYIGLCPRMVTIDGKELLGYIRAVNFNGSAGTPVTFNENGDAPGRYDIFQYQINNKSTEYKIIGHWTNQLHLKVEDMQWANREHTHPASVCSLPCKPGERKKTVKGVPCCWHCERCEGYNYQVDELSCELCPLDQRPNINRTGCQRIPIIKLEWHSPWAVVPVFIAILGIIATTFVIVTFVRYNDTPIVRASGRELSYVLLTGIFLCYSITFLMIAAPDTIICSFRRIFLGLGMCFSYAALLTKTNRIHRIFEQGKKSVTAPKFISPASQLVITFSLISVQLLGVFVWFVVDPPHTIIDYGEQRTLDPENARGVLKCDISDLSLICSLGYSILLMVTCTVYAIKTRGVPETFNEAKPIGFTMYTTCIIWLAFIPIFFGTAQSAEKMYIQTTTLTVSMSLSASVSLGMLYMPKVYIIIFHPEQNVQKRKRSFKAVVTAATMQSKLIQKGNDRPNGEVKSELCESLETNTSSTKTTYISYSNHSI

Row | Compound | z-score
1 | O=c1[nH]cnc2c1sc1nc3c(c(-c4ccc(Cl)cc4)c12)CCC3 | -0.722
2 | CC(C)(C)c1ccc(NC(=O)COC(=O)c2ccc([N+](=O)[O-])s2)cc1 | 2.01
3 | Cc1cc(Cl)c(S(=O)(=O)N2CCCCCC2)cc1OCC(N)=O | 1.66
4 | COc1ccc(/C=C/C(=O)NC(=S)NN2CCCCC2c2cccnc2)cc1OC (centres undefined) | 0.0576
5 | Cc1nc(=S)c2ccccc2[nH]1 | 1.49
6 | COc1ccc(/C=N/NC(=S)Nc2ccccc2)cc1COc1ccccc1F | -0.0868
7 | Cn1nnc2cc(C(=O)NCc3ccco3)ccc21 | 0.326
8 | CCOc1ccccc1N1C(=O)CC(N(O)c2ccccc2)C1=O (centres undefined) | -0.0542
9 | COC(=O)c1cc(NS(=O)(=O)c2ccc(NCc3cccnc3)c(N)c2)cc(C(=O)OC)c1 | -0.104
10 | COc1ccc(C)cc1S(=O)(=O)N(C)CC(=O)N1CCCCCC1 | -0.534
11 | C/C(=N\NS(=O)(=O)c1ccc(C)cc1)c1ccc(Br)s1 | -0.207
12 | Cc1ccc(/C=C/C(=O)c2ccc(C)cc2)cc1 | 0.025
13 | COc1ccc(OCC(=O)NC(=S)N2CCCc3ccccc32)cc1 | 1.72
14 | O=[N+]([O-])c1cccc(/C=C/c2nc(C=Nc3ccc4ccccc4c3)c(O)o2)c1 | -0.0456
15 | CCOc1ccc(-n2nnnc2-c2nc3ccccc3s2)cc1 | -0.319
16 | COc1ccc(C(=O)C2CCN(S(=O)(=O)c3ccc4c(c3)OCCO4)CC2)cc1 | 0.21
17 | O=C(Cc1cccs1)Nc1cccnc1 | 3.36 (active)
18 | OCCCc1nc2n(n1)C(c1ccccc1)C=C(c1ccc(F)cc1)N2 (centres undefined) | -1.33
19 | CCCCCCCCCc1nc(N)n[nH]1 | -0.191
20 | COc1ccc2nc(N3C(=O)CC(C(C)c4ccccc4)C3=O)sc2c1 (centres undefined) | -0.143
21 | COc1ccc(C(=O)NC(=S)N2CCC(C)CC2)cc1 | 14.2 (active)
22 | Cc1cccc(NC(=O)CSc2nc(N)cc(N)n2)c1 | -0.298
23 | CCCCOC(=O)CNc1n[nH]c(=S)[nH]c1=O | 0.182

Row | Compound | z-score
24 | Cc1noc(/C=C/N(C)C)c1S(=O)(=O)N1CCCC(C(=O)NC2CCCCC2)C1 (centres undefined) | -0.19
25 | Cc1cc(NC(=O)CSc2nc3sc4c(c3c(=O)n2C)CCCC4)no1 | 0.943
26 | O=C(CCNC(=O)c1ccccc1Cl)Nc1cccc(C(F)(F)F)c1 | -0.204
27 | COc1cc2[nH]c(=S)n(CCCN3CCOCC3)c(=O)c2cc1OC | 0.0597
28 | O=C(Nc1cc(C(F)(F)F)ccc1N1CCCC1)c1cccnc1 | 0.0707
29 | COc1cccc(N=C2SC(C(=O)Nc3ccccc3F)CC(=O)N2C)c1 (centres undefined) | -0.119
30 | Cc1ccccc1C(=O)NC(=S)Nc1sc2c(c1C#N)CCCC2 | 5.02 (active)
31 | CCOc1ccc(N2C(=O)/C(=C/c3cccs3)N(CC(=O)OC)C2=S)cc1 | -0.17
32 | COc1ccc(Cn2c(-c3ccco3)nc3oc4ccccc4c(=O)c3c2=O)cc1 | 0.403
33 | CCCCOC(=O)c1ccc(NC(=S)NC(=O)c2c(Cl)cnn2CC)cc1 | 8.06 (active)
34 | CCOC(=O)c1c(NC(=O)c2cccs2)sc(CC)c1-c1cccs1 | -0.275
35 | O=c1c2ccccc2[nH]c(=S)n1CCN1CCN(Cc2ccccc2)CC1 | 7.91 (active)
36 | O=S(=O)(Nc1ccc2c(c1)OCCO2)c1ccc(F)cc1 | -0.102
37 | CC1=CC(c2ccccc2)NC(=S)N1 (centres undefined) | -0.113
38 | O=C(CCCOc1ccc(Cl)cc1Cl)N1CCCc2ccccc21 | -0.0365
39 | O=C(CSc1ncn[nH]1)Nc1ccc([N+](=O)[O-])cc1Br | -0.12
40 | Cc1ccc(NC(=S)N/N=C/c2c(Cl)cccc2Cl)c(C)c1 | 9.31 (active)
41 | O=C(Nc1ccc2c(c1)OCO2)c1cc2nc(C3CC3)cc(C(F)(F)F)n2n1 | -0.167
42 | CC(C)OC(=O)n1c(=S)oc2ccccc21 | -0.00387
43 | Cc1ccc(C(=O)c2oc3ccccc3c2NC(=O)c2cc(-c3ccccc3O)n[nH]2)cc1 | 0.291
44 | O=C(Nc1ccccc1C(=O)N/N=C/c1ccco1)c1ccccc1Cl | 0.924
45 | CC(C)CC(=O)NC(=S)NNC(=O)c1ccc([N+](=O)[O-])cc1 | 0.187
46 | Cc1c(NC(=O)CSc2ncn[nH]2)c(=O)n(-c2ccccc2)n1C | 0.565

Row | Compound | z-score
47 | O=C(NCc1cccs1)c1cnn2cccnc12 | 0.267
48 | COc1ccccc1/C=C/C=N/N1CCN(Cc2ccc(Cl)cc2)CC1 | -0.494
49 | O=C(COc1ccccc1)NC(=S)Nc1ccc2c(c1)Cc1ccccc1-2 | 6.86 (active)
50 | Cc1cc(C(=O)CSc2nnc(-c3ccncc3)n2-c2ccccc2)c(C)n1C | 4.58 (active)
51 | CC1CCc2nc(NC(=O)Nc3ccc4c(c3)OCO4)sc2C1 (centres undefined) | -0.337
52 | FC(F)(F)c1nc2ccccc2nc1N/N=C\c1ccccc1 | 0.3
53 | CN1C(=O)c2cccc(N(C)C)c2C1=O | -0.183
54 | NC1=NC(=O)/C(=C\c2cccs2)S1 | -0.0766
55 | Cc1cc(=O)[nH]c(SCC(=O)Nc2nc(-c3ccccc3)c(-c3ccccc3)o2)n1 | -1.38
56 | CC(Oc1ccc(Cl)cc1)C(=O)N/N=C/c1ccsc1 (centres undefined) | 11.6 (active)
57 | CC1CCC(NC(=O)CC2Oc3ccccc3NC2=O)CC1 (centres undefined) | -0.471
58 | Cc1ccc(S(=O)(=O)CC(=O)c2ccc(C)c([N+](=O)[O-])c2)cc1 | -0.799
59 | COC(=O)c1sc(NC(=S)NC(=O)c2ccccc2Cl)nc1C | 5.46 (active)
60 | O=C(Nc1ccccc1N1CCN(c2ccc(F)cc2)CC1)C12CC3CC(CC(C3)C1)C2 | -1.97
61 | COc1ccc(N2CCN(C(=O)NC34CC5CC(CC(C5)C3)C4)CC2)cc1 | -0.0964
62 | Cc1cc2nc3c(nc2cc1C)C1(C(=O)N(C)C)CCC3(C)C1(C)C (centres undefined) | -0.192
63 | CCCc1cc(-c2n[nH]c(C(=O)OCC)c2-c2cscn2)c(O)cc1O | -0.373
64 | N#Cc1cc2c(nc1SCc1ccccc1)CCC2 | 0.359
65 | Cc1ccc(Nc2nc(N)nc(CC#N)n2)cc1 | 0.115
66 | Nc1ccc(C(=O)Nc2nc3ccccc3s2)cc1 | -0.363
67 | CCOc1ccc(/C=C2/C(=O)N(c3ccc(OC)cc3)C(=S)N2CC(=O)OC)cc1OCC | 0.273
68 | Cc1ccc(S(=O)(=O)N2C(=O)C(c3ccccc3)SC2=Nc2ccccc2)cc1 (centres undefined) | 0.00767
69 | O=C(CSc1nc(-c2ccco2)cc(C(F)(F)F)n1)N1CCN(c2ccc(Cl)cc2)CC1 | -0.455

Row | Compound | z-score
70 | CN1CCN(c2ccccc2NC(=O)c2ccc(-c3cccc([N+](=O)[O-])c3)o2)CC1 | -0.00188
71 | Cn1c(NC(=O)CCc2ccccc2)cc(=O)n(C)c1=O | -0.492
72 | Cn1c(SCC(=O)Nc2ccc(N3CCOCC3)c(Cl)c2)nnc1-c1ccccc1 | -0.0676
73 | CC(C)CCn1c(CN2CCN(Cc3ccccc3)CC2)nc2c1c(=O)[nH]c(=O)n2C | 5.8 (active)
74 | CCOC(=O)c1c(-c2ccc(C)o2)csc1NC(=S)NC(=O)c1cccs1 | 3.05 (active)
75 | CCC(C)N1CC(C(=O)O)CC1=O (centres undefined) | -0.0459
76 | Cc1nc(NCCc2ccc(S(N)(=O)=O)cc2)c2c3c(sc2n1)CCC3 | -0.34
77 | CCOC(=O)N1CCN(C(=O)NC23CC4CC(CC(C4)C2)C3)CC1 | -0.174
78 | O=C(CCSc1ccc(Cl)cc1)NC1CCCCC1 | -0.109
79 | CC1=CC(C)(C)n2c(O)c(N=NC(N)=S)c3cc(C)cc1c32 | 1.04
80 | CC(/C=N/NC(=O)c1ccc(Br)cc1)=C\c1ccccc1 | -1.26
81 | COc1ccc(S(=O)(=O)N2CCCCC2)cc1NC(=O)c1ccc2ccccc2n1 | -0.376
82 | Cc1ccc(C(=O)N[C@H](C(=O)OCC(=O)NC2CCS(=O)(=O)C2)C(C)C)cc1 (some centres undefined) | -0.0806
83 | Cc1cc(NC(=O)c2ccc(C)s2)n(-c2ccccc2)n1 | 0.239
84 | Cc1ccc(NC(=O)c2csnn2)c(C)c1 | 0.804
85 | COc1ccc(C)cc1NC(=O)Nc1ccccc1 | 11.5 (active)
86 | O=C(c1cc(-c2ccccc2)on1)N1CCCC1 | 3.32 (active)
87 | CC(C)n1c(-c2ccc(C(C)(C)C)cc2)n[nH]c1=S | 8.21 (active)
88 | CCN(CC)S(=O)(=O)c1cccc(C(=O)N2CC(O)CC2C(=O)OC)c1 (centres undefined) | -0.00902
89 | CCN(CC)CCn1cnc2c([nH]c3cccc(OC)c32)c1=O | -0.0646
90 | Cc1ncsc1CCOC(=O)C1C2CC3CC(C2)CC1C3 (centres undefined) | 0.00939
91 | O=C(c1ccc(CS(=O)(=O)c2ccccc2)o1)N1CCN(c2ncccn2)CC1 | -0.184
92 | OC(CNCC1CCCO1)Cn1c2ccc(Br)cc2c2cc(Br)ccc21 (centres undefined) | 3.72 (active)

Row | Compound | z-score
93 | O=C(NC(=S)Nc1ccc(N2CCCCC2)cc1)c1cccs1 | 11 (active)
94 | CCOC(=O)c1c(-c2ccc(C)o2)csc1NC(=S)NC(=O)N(C)C | 13.6 (active)
95 | O=C(NC(=S)NC1CCCCCC1)c1cncc(Br)c1 | 6.87 (active)
96 | O=C(CCN1C(=O)c2ccccc2C1=O)Nc1ccc(-c2nc3ccccc3o2)cc1 | -0.0516
97 | Cc1cc(=O)oc2cc(OCC(=O)Nc3nnc(CC(C)C)s3)ccc12 | -0.0633
98 | COC(=O)c1sccc1NC(=O)CN(C)NS(=O)(=O)c1ccc(Cl)cc1 | -0.811
99 | CCc1ccc2nc(N3C(=O)C(O)=C(C(=O)c4ccco4)C3c3cccs3)sc2c1 (centres undefined) | -1.1
100 | O=C(NC(=S)NCCN1CCOCC1)c1ccc(F)cc1 | -0.084
101 | O=[N+]([O-])c1cccc(-c2nnc(-c3ccc4c(c3)OCO4)o2)c1 | -0.286
102 | O=C(Nc1ccc(Br)cc1F)c1ccc2c(c1)N(Cc1ccccc1)C(=O)CS2=O (centres undefined) | 1.3
103 | Cc1ccc(N=Nc2ccc(O)c3ncccc23)cc1 | 2.05
104 | COc1ccc(CCn2nnnc2C(c2ccc(C)cc2)N2CCN(C)CC2)cc1OC (centres undefined) | 0.0408
105 | CC(=O)Nc1nonc1-c1nc2ccccc2n1N(C(C)=O)C(C)=O | -2.35
106 | O=C(COC(=O)c1cnccn1)c1ccc2ccccc2c1 | 0.118
107 | CS(=O)(=O)c1ccc2nc(NC(=O)C3C4C=CC(C4)C3C(=O)O)sc2c1 (centres undefined) | 4.92 (active)
108 | CCC(=O)NC(=S)Nc1cccc(NC(=O)c2ccc(Cl)cc2Cl)c1 | 0.179
109 | O=C(CSc1nnc2n1CCCN2C(=S)Nc1ccc(Cl)cc1)c1ccccc1 | -0.14
110 | Cc1ccccc1C(=O)NNC(=O)Cc1ccccc1 | -0.146
111 | O=C(NCc1ccccc1)/C(=N\O)c1ccccc1 | 0.503
112 | CCc1ccc2c(c1)c(N=NC1=NC(=O)CS1)c(O)n2CC | 2.98
113 | O=C(CSc1nc2ccccc2s1)NNC(=O)Nc1ccc(Cl)c(Cl)c1 | -0.0417
114 | O=C(NC1CS(=O)(=O)CC1NCc1ccccc1)c1ccccc1 (centres undefined) | 0.00939
